Rows were chosen to be rich in hits. Some 3.2% of all compounds tested hit in one or more screens of this group.
TRb SRC2 PPI = TRbeta-SRC2 interaction inhibition; TRbeta-SRC2 peptide binding, fluorescence polarization; receptor liganded with 1 µM T3; Potency, µM (series often up to 106 µM), most hits filed as inhibitors; 280,000 tested, 0.065% active; P10828; further: nearly all actives have a fitted effect of over 50% in size
Target sequence (P10828 whole entry, looked up): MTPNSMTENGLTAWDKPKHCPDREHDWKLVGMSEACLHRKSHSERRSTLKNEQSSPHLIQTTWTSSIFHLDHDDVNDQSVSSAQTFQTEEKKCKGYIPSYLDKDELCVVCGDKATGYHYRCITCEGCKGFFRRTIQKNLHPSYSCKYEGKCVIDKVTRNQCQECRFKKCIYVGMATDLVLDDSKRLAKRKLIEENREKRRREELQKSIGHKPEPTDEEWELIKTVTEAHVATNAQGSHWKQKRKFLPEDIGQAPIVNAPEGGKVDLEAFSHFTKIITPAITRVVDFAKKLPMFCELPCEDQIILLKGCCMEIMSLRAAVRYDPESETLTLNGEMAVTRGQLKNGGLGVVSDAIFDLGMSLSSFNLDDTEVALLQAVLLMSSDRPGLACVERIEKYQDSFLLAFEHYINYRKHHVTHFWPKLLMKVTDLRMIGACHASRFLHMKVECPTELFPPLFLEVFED
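Each compound concentration gave % activity, normalized to unbound and bound Texas Red SRC2 controls, from polarization read after 5 hr ambient incubation with T3-loaded human TRb LBD.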
RGS12 GoLoco inh = inhibitors of human Gai1-RGS12 GoLoco interaction (red fluorophore) | P63096 | Gai1:RGS12 GoLoco peptide FP, rhodamine, 10 min | Potency, µM (top dose mostly 61.6 µM), usual class: inhibitors | 230,000 tested, 0.44% active | AID 880; active means well fitted inhibition curve with a large enough effect, not every such curve was filed as active; inactive means no such curve, though single readings can be large or run the other way; further: nearly all actives have a fitted effect of over 30% in size
Tau fluor counter = counter-screen for tau fibril formation inhibitors. 280,000 tested, 0.93% active. tau K18 P301L Alexa594 fluorescence, heparin fibrillization. Potency, µM (highest dose often 57.7 µM); further: nearly all actives have a fitted effect of over 55% in size
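Human K18 P301L tau (15 uM unlabeled plus 0.24 uM Alexa 594-labeled, final) in 100 mM sodium acetate pH 7 was mixed with compound and 20 uM heparin and incubated 6 hr at 37 C.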
TR SRC2 fluor cs = counter-screen for TRb-SRC2 inhibitors: fluorescence interference. TRb/SRC2 Texas Red total fluorescence interference. AID 1479. Potency, µM (top dose mostly 106 µM). 280,000 tested, 0.29% active; active means well fitted curve in either direction with a large enough effect; inconclusive means small, poorly fitted or top-dose-only effect
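Human TRβ ligand-binding domain (0.6 uM) and Texas Red SRC2 peptide (20 nM) in Tris buffer with 1 uM T3 and 5% DMSO were incubated with pinned compound for 5 hr at ambient temperature. Total fluorescence was computed as S + 2P (555/632 nm).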
Tau fibril FP = inhibitors of human tau fibril formation; P10636; K18 P301L tau heparin fibrillization, Alexa594 FP, 6 h; Potency, µM (series often up to 57.7 µM), most hits filed as inhibitors; 280,000 tested, 0.39% active; AID 1468; further: nearly all actives have a fitted effect of over 55% in size
Target sequence (P10636 561-689 P618L limits assumed): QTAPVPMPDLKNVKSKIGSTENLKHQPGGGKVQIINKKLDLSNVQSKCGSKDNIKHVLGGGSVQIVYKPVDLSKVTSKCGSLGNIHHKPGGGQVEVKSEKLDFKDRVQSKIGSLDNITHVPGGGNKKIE
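Quantitative HTS format: compounds meet 15 uM recombinant K18 P301L tau and Alexa 594-tau tracer in 100 mM sodium acetate pH 7; 20 uM heparin triggers fibrillization at 37 C over 6 hr; FP gives the signal.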
Tau fibril ThT = tau fibrillization inhibition (ThT binding); P10636; recombinant tau K18 P301L, heparin-induced fibrillization, ThT fluorescence; Potency, µM (doses to about 57.4 µM), hits mostly inhibitors; 270,000 tested, 2.1% active; AID 1460; further: nearly all actives have a fitted effect of over 55% in size
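ThT emission at 510 nm, taken 1 hr after adding 30 uM dye, quantifies aggregates formed when 20 uM heparin acts on human tau K18 P301L for 6 hr at 37 C.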
Of the large screens only hits and unclear results are named; the others gave an inactive call; [ ] = dose if it differs, or a comment. Unless noted, the call rests on the fitted dose curve; in most records, active means well fitted curve in the direction sought with a large enough effect; inconclusive means small, poorly fitted or top-dose-only effect, or another doubt; inactive means no such curve, though single readings can be large; an effect the other way counts as inactive or inconclusive.

C/C(=N\NC(=O)c1cc(-c2cccnc2)nc2ccccc12)c1ccccc1O	TR SRC2 fluor cs 3.2µM[quencher]
NC(=O)[C@@H]1CCCNc2c(I)cc([N+](=O)[O-])cc2C(=O)N[C@@H](CCCN=C(N)N)C(=O)N[C@@H](CCCN=C(N)N)C(=O)N1	Tau fluor counter inconclusive, Tau fibril ThT 28µM
CCN(CC)c1ccc(NC(=O)COCc2cc(-c3ccc4c(c3)OCO4)on2)c(C)c1	Tau fluor counter inconclusive, Tau fibril ThT 2.8µM (no result: RGS12 GoLoco inh)
CCCN(c1ccc(C(C)C)cc1)S(=O)(=O)c1ccc2c(c1)n(C)c(=O)c(=O)n2C	none (no result: RGS12 GoLoco inh)
CC(=O)Oc1cc2c3c(c1)/C(=C1/SC(=S)NC1=O)C(=O)N3C(C)(C)C=C2C	Tau fluor counter 7.1µM[quencher], Tau fibril FP inconclusive, Tau fibril ThT 7.1µM
O=c1oc(-c2ccc([N+](=O)[O-])cc2)nc2ccc(O)cc12	Tau fluor counter inconclusive, Tau fibril ThT 13µM
CC1CCCN(C(=S)Nc2ccc(Nc3ccccc3)cc2)C1 (stereo unspecified)	Tau fluor counter 13µM[quencher], Tau fibril FP inconclusive, Tau fibril ThT inconclusive
Cn1ccnc1C[C@@](C)(O)c1ccccc1	none (no result: TRb SRC2 PPI, Tau fluor counter, TR SRC2 fluor cs, Tau fibril FP, Tau fibril ThT)
O=C(Nc1ccccc1)c1ccc(CSc2ncccn2)cc1	RGS12 GoLoco inh 2.24µM, Tau fibril ThT inconclusive
Cc1cccc(C2NC(=O)c3c(sc4c3CCN(C)C4)N2)c1O (stereo unspecified)	TR SRC2 fluor cs inconclusive, Tau fibril ThT 15.8µM (no result: RGS12 GoLoco inh)
CC(=O)N1c2ccccc2C2(O)N=C(C)SC12 (stereo unspecified)	RGS12 GoLoco inh 7.9µM
COc1c(C=O)c(O)cc2c1C(=O)c1ccccc1C2=O	Tau fluor counter inconclusive, TR SRC2 fluor cs inconclusive, Tau fibril FP inconclusive, Tau fibril ThT 7.9µM
COc1ccc(/C=C2/SC(=O)N(CCC(=O)Nc3ccc(C)cc3)C2=O)cc1OC	Tau fibril ThT inconclusive
Cc1[nH]nc2c1C(c1ccsc1C)C(C#N)=C(N)O2 (stereo unspecified)	Tau fibril ThT inconclusive
COc1ccc(NC(=O)c2c(NCc3cccs3)sc3c2CCCCC3)c(OC)c1	Tau fluor counter inconclusive, Tau fibril FP inconclusive, Tau fibril ThT 25µM (no result: RGS12 GoLoco inh)
COC/C=C/C1=CC2=CC(=O)C(C)(OC(=O)c3cnc4ccccc4n3)C(=O)C2=CN1CCCCO (stereo unspecified)	TR SRC2 fluor cs inconclusive, Tau fibril FP inconclusive, Tau fibril ThT 12.6µM
Cc1cc(O)cc(O)c1C(=O)OC1(C)C(=O)C=C2C=C(/C=C/CO)OC=C2C1=O (stereo unspecified)	Tau fibril FP inconclusive, Tau fibril ThT inconclusive
CCOC(=O)C1=C(C)NC2=C(C(=O)CC(C)(C)C2)C1c1cccc(C)n1 (stereo unspecified)	none
COc1cc(C(=O)Nc2cc3c(cc2C)n(C)c(=O)c(=O)n3C)cc(OC)c1OC	none (no result: RGS12 GoLoco inh)
Cc1[nH]nc2c1C(c1ccc(-c3ccc(Cl)cc3)o1)C(C#N)=C(N)O2 (stereo unspecified)	Tau fluor counter inconclusive, Tau fibril ThT 10µM
Cc1ccc(C(C[N+](=O)[O-])c2c(-c3ccccc3O)[nH][nH]c2=O)cc1 (stereo unspecified)	Tau fibril FP inconclusive, Tau fibril ThT 18µM
O=C(NCCOc1ccccc1)O[C@@H]1C(=O)c2cc(Br)ccc2O[C@H]1c1ccc2c(c1)OCO2	Tau fluor counter inconclusive, Tau fibril FP inconclusive
O=c1c2c([nH]c3ccc(Br)cc13)CCCC2	none
CC(C)CC(=O)NC(=S)Nc1cccc2nsnc12	Tau fibril ThT inconclusive
CCOc1ccc(-c2nc(CSCC(=O)NCCc3ccccc3)c(C)o2)cc1	Tau fibril ThT inconclusive (no result: RGS12 GoLoco inh)
CC1=NN(c2ccccc2)C(=O)/C1=C\c1cn(C)c2ccccc12	Tau fluor counter inconclusive, Tau fibril FP inconclusive, Tau fibril ThT 7.08µM
CC[N+]1(C)CCC(=C2c3ccccc3CC(=O)c3sccc32)CC1 (stereo unspecified)	none
O=C(/C=C/NNC(=O)c1ccccc1)c1ccc(Br)cc1	Tau fluor counter inconclusive, Tau fibril ThT 25µM
COC(=O)c1ccc(/C=C/c2ccc3cccc(OC(C)=O)c3n2)cc1	none
Clc1ccc2c(c1)-n1cc(-c3ccccc3)nc1CO2	TR SRC2 fluor cs 11.2µM[quencher], Tau fibril ThT inconclusive (no result: RGS12 GoLoco inh)
COC(=O)c1ccc(C2Nc3cccc4cccc(c34)N2)cc1	Tau fluor counter 14.1µM[quencher], Tau fibril FP inconclusive, Tau fibril ThT 14.1µM
O=C(N/N=C/c1cc(Cl)cc([N+](=O)[O-])c1O)NC12CC3CC(CC(C3)C1)C2	Tau fluor counter inconclusive, Tau fibril ThT 12.6µM
O=C(c1ccccc1O)N1CCOCC1	none
COc1ccc(C(=O)/C=C/c2cn(CC(O)CN3CCOCC3)c3ccccc23)cc1 (stereo unspecified)	Tau fluor counter inconclusive, Tau fibril FP inconclusive, Tau fibril ThT 10µM
CN1C(=O)/C(=C\c2cc(N=Nc3ccccc3)ccc2O)SC1=S	Tau fluor counter 4.5µM[quencher], Tau fibril FP inconclusive, Tau fibril ThT 3.5µM
COc1ccc(N2CCC(CNC(=O)Nc3cccc(OC)c3)C2)cc1 (stereo unspecified)	Tau fluor counter 16µM[quencher], Tau fibril ThT inconclusive
CCOc1ccc(NC(=O)CSc2nc3ccsc3c(=O)n2C(C)CC)cc1 (stereo unspecified)	none (no result: RGS12 GoLoco inh)
COCCOCCOCCOC	none (no result: RGS12 GoLoco inh, Tau fluor counter, Tau fibril FP, Tau fibril ThT)
O=C1CC(c2ccco2)CC(O)=C1C=Nc1cc(Cl)ccc1O (stereo unspecified)	Tau fibril ThT inconclusive
COc1ccc(OC)c(NC(=O)c2cnc(Nc3ccc(C)c(Cl)c3)c3ccccc23)c1	Tau fluor counter inconclusive, Tau fibril FP inconclusive (no result: RGS12 GoLoco inh)

Compound activity deposited in PubChem BioAssay by National Center for Advancing Translational Sciences (NCATS).
